Laboratory results: PubChem BioAssay (NCATS)
Inconclusive results are not listed. Unmarked numbers belong to inactive results. Active and inactive are the calls of the source. The call rests on the fitted dose curve; in most records, active means well fitted inhibition curve with a large enough effect; inconclusive means small, poorly fitted or top-dose-only effect; inactive means flat fitted curve, though single readings scatter.
On the % scale 0 is the no-effect control and ±100 the full control effect; potency means the concentration at half of the fitted maximal effect.

Test system: not listed separately
Assay: Drug repurposing screens with cells derived from glioblastoma tumor samples (AID 1345199); further: nearly all actives have a fitted effect of over 40% in size
Settings: GBM patient neurospheres viability, ATP luminescence, 48 h; at 46 µM (top of the series); tumour line A
How it was run: (§1)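 Primary testing used CD133+ neurospheres from four GBM patients, seven concentrations, 48 h exposure and ATP-based viability; confirmation added three slower-growing patient lines.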
Compound `CCC(C)(Oc1ccc(C2(c3ccc(OC(C)(CC)C(=O)O)cc3)CCCCC2)cc1)C(=O)O` (centres undefined) has an activity, negative = cell killing of -6.69%.
For `O=C(O)CCNC(=O)c1ccc(N=Nc2ccc(O)c(C(=O)O)c2)cc1`, the activity, negative = cell killing was -28%.
Compound `O=C(NCC1CCCCN1)c1cc(OCC(F)(F)F)ccc1OCC(F)(F)F` (centres undefined) has an activity, negative = cell killing of 20.5%.

Same assay, conditions: GBM patient neurospheres viability, ATP luminescence, 48 h; at 46.1 µM (top of the series); tumour line C
`CCC(C)(Oc1ccc(C2(c3ccc(OC(C)(CC)C(=O)O)cc3)CCCCC2)cc1)C(=O)O` (centres undefined) showed an activity, negative = cell killing of -24.8%.
Compound `O=C(O)CCNC(=O)c1ccc(N=Nc2ccc(O)c(C(=O)O)c2)cc1` has an activity, negative = cell killing of -6.53%.
For `COC(=O)N[C@H](C(=O)N[C@@H](Cc1ccccc1)[C@@H](O)CN(Cc1ccc(-c2ccccn2)cc1)NC(=O)[C@@H](NC(=O)OC)C(C)(C)C)C(C)(C)C`, the activity, negative = cell killing was 8.04%.
For `Nc1cc(C(Cl)=C(Cl)Cl)c(S(N)(=O)=O)cc1S(N)(=O)=O`, the activity, negative = cell killing was 10.7%.
In the case of `Cc1cc2c(s1)Nc1ccccc1N=C2N1CCN(C)CC1`, the activity, negative = cell killing is reported as -6.39%.
`CN1CCC(=C2c3ccccc3CCc3sccc32)CC1` gave an activity, negative = cell killing of 4.48%.
`c1ccc2[nH]c(-c3cscn3)nc2c1` gave an activity, negative = cell killing of 7.08%.
Compound `Cc1cccc(C)c1OCC(=O)N[C@@H](Cc1ccccc1)[C@@H](O)C[C@H](Cc1ccccc1)NC(=O)[C@H](C(C)C)N1CCCNC1=O` has an activity, negative = cell killing of -29%.
`CCCCCCCCOc1ccccc1C(=O)Nc1ccc(C(=O)OCC[N+](C)(CC)CC)cc1` gave an activity, negative = cell killing of -98.5%.
With `CC1Cc2ccccc2N1NC(=O)c1ccc(Cl)c(S(N)(=O)=O)c1` (centres undefined) the activity, negative = cell killing was 0.368%.
Work on `Cc1nc2n(c(=O)c1CCN1CCC(c3noc4cc(F)ccc34)CC1)CCCC2` yielded an activity, negative = cell killing of -9.67%.
For `O=C(NCC1CCCCN1)c1cc(OCC(F)(F)F)ccc1OCC(F)(F)F` (centres undefined), the activity, negative = cell killing was -6.86%.

Same assay, conditions: GBM patient neurospheres viability, ATP luminescence, 48 h; tumour line A
For `COC(=O)N[C@H](C(=O)N[C@@H](Cc1ccccc1)[C@@H](O)CN(Cc1ccc(-c2ccccn2)cc1)NC(=O)[C@@H](NC(=O)OC)C(C)(C)C)C(C)(C)C`, the Potency was 11.2 µM (active).
For `Cc1cc2c(s1)Nc1ccccc1N=C2N1CCN(C)CC1`, the Potency was 12.6 µM (active).
For `CN1CCC(=C2c3ccccc3CCc3sccc32)CC1`, the Potency was 3.98 µM (active).
For `CC[C@]1(O)C[C@H]2CN(CCc3c([nH]c4ccccc34)[C@@](C(=O)OC)(c3cc4c(cc3OC)N(C=O)[C@H]3[C@@](O)(C(=O)OC)[C@H](OC(C)=O)[C@]5(CC)C=CCN6CC[C@]43[C@@H]65)C2)C1`, the Potency was 0.02 µM (active).
With `Cc1ccc(Nc2nccc(N(C)c3ccc4c(C)n(C)nc4c3)n2)cc1S(N)(=O)=O` the Potency was 2.51 µM (active).
For `Clc1ccc(C(Cn2ccnc2)OCc2c(Cl)cccc2Cl)c(Cl)c1` (centres undefined), the Potency was 7.94 µM (active).
With `Cc1cccc(C)c1OCC(=O)N[C@@H](Cc1ccccc1)[C@@H](O)C[C@H](Cc1ccccc1)NC(=O)[C@H](C(C)C)N1CCCNC1=O` the Potency was 10 µM (active).
In the case of `CCCCN(CCCC)CCC(O)c1cc2c(Cl)cc(Cl)cc2c2cc(C(F)(F)F)ccc12` (centres undefined), the Potency is reported as 11.2 µM (active).
In the case of `CCCCCCCCOc1ccccc1C(=O)Nc1ccc(C(=O)OCC[N+](C)(CC)CC)cc1`, the Potency is reported as 14.1 µM (active).
In the case of `Cc1nc2n(c(=O)c1CCN1CCC(c3noc4cc(F)ccc34)CC1)CCCC2`, the Potency is reported as 3.55 µM (active).

Same assay, conditions: GBM patient neurospheres viability, ATP luminescence, 48 h; tumour line D
With `CN1CCC(=C2c3ccccc3CCc3sccc32)CC1` the Potency was 12.6 µM (active).
In the case of `Cc1ccc(Nc2nccc(N(C)c3ccc4c(C)n(C)nc4c3)n2)cc1S(N)(=O)=O`, the Potency is reported as 7.08 µM (active).
With `Clc1ccc(C(Cn2ccnc2)OCc2c(Cl)cccc2Cl)c(Cl)c1` (centres undefined) the Potency was 7.08 µM (active).
In the case of `CCCCN(CCCC)CCC(O)c1cc2c(Cl)cc(Cl)cc2c2cc(C(F)(F)F)ccc12` (centres undefined), the Potency is reported as 11.2 µM (active).
With `Cc1nc2n(c(=O)c1CCN1CCC(c3noc4cc(F)ccc34)CC1)CCCC2` the Potency was 11.2 µM (active).

Test system: astro (control astrocytes)
Assay: as above
Settings: viability, ATP luminescence, 48 h; series mostly up to 45.9 µM; activity, negative = cell killing: at the top concentration
How it was run: as §1
For `CCC(C)(Oc1ccc(C2(c3ccc(OC(C)(CC)C(=O)O)cc3)CCCCC2)cc1)C(=O)O` (centres undefined), the “activity, negative = cell killing” value was -16.5%.
For `O=C(O)CCNC(=O)c1ccc(N=Nc2ccc(O)c(C(=O)O)c2)cc1`, the “activity, negative = cell killing” value was 4.57%.
With `COC(=O)N[C@H](C(=O)N[C@@H](Cc1ccccc1)[C@@H](O)CN(Cc1ccc(-c2ccccn2)cc1)NC(=O)[C@@H](NC(=O)OC)C(C)(C)C)C(C)(C)C` the “activity, negative = cell killing” value was -12.3%.
For `Nc1cc(C(Cl)=C(Cl)Cl)c(S(N)(=O)=O)cc1S(N)(=O)=O`, the Potency was “inactive”.
With `Cc1cc2c(s1)Nc1ccccc1N=C2N1CCN(C)CC1` the “activity, negative = cell killing” value was -23.6%.
For `Cc1cccc(C)c1OCC(=O)N[C@@H](Cc1ccccc1)[C@@H](O)C[C@H](Cc1ccccc1)NC(=O)[C@H](C(C)C)N1CCCNC1=O`, the “activity, negative = cell killing” value was 1.89%.
For `CCCCN(CCCC)CCC(O)c1cc2c(Cl)cc(Cl)cc2c2cc(C(F)(F)F)ccc12` (centres undefined), the “activity, negative = cell killing” value was -28.5% [at 21.2 µM].
With `CC1Cc2ccccc2N1NC(=O)c1ccc(Cl)c(S(N)(=O)=O)c1` (centres undefined) the Potency was “inactive”.
For `Cc1nc2n(c(=O)c1CCN1CCC(c3noc4cc(F)ccc34)CC1)CCCC2`, the “activity, negative = cell killing” value was -21.2%.
